# Assay results as given in PubChem BioAssay AID1259397 (Fisher Drug Discovery Resource Center, 2018).
# The campaign covered roughly 130,000 compounds. About 230 (0.18%) were called active. The sample holds actives, similar compounds and a random draw of the others, so the mix is not that of the screen. A number with no mark means an inactive call.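 Rule for the calls: active = inhibition of cGAS enzyme activity at or above 60%; inactive = the rest.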
# Target: Cyclic GMP-AMP synthase (Mus musculus) (UniProt Q8C6L5)
# Experiment: inhibitors of Mus musculus cyclic GMP-AMP synthase, initial high-throughput assay, cell-free, RapidFire MS (AID 1259397);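 note: enzyme stimulated by 45 bp dsDNA with ATP and GTP substrates; cGAMP share of summed cGAMP plus half ATP and half GTP signals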
# Conditions: recombinant mouse cGAS, cGAMP by RapidFire MS; at 12.5 µM; hits give high values
# Chain of Cyclic GMP-AMP synthase (Mus musculus) (Q8C6L5 whole entry, looked up): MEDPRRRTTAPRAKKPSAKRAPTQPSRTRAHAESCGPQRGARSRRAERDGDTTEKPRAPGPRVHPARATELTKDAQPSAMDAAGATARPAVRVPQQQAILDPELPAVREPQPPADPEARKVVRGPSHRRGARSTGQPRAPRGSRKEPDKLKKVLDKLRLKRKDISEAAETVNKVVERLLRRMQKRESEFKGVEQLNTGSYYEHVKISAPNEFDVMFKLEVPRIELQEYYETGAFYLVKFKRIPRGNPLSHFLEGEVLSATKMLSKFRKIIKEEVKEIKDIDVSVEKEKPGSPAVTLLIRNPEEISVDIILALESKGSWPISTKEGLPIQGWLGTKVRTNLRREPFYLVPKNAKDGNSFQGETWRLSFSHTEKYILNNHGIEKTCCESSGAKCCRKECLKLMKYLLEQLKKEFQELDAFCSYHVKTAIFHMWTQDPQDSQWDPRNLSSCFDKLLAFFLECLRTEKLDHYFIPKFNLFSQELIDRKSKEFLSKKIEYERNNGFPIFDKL
row,SMILES,inhibition
1,O=S(=O)(NCc1ccccc1)NCc1csc(-c2cnccn2)n1,-34.7%
2,CN=c1scc(-c2ccc(Br)cc2)n1N=Cc1cc(OC)c(OC)c(OC)c1,-11.7%
3,COc1ccc(C(=O)NC2CC2)cc1OC1CCN(C/C=C/c2ccccc2)CC1,-2.34%
4,Cc1[nH]n(-c2nc(O)c(C)c(=O)[nH]2)c(=O)c1CCO,-3.37%
5,Cc1nc(-c2cccs2)sc1C(=O)OCc1cc(=O)n2c(C)csc2n1,17.2%
6,O=C1CN(c2ccc(NC(=O)c3ccc4c(c3)COC4)cc2)CCN1,-2.78%
7,CSCc1ccc(C(=O)N2CCCC(C(=O)c3ccc4c(c3)OCO4)C2)o1 (stereo unspecified),-4.82%
8,Cc1ccc(C(=O)Nc2ccc(C(=O)NCC(N)=O)cc2)cc1Cl,-5.23%
9,CCCn1c(=O)c2c(nc3n2CCN3c2cc(C)ccc2C)n(C)c1=O,-2.17%
10,COC(=O)C[C@H]1[C@]2(C)C[C@@]34OC5(C)OC6(C(OC(C)=O)[C@@]3(OC(C)=O)[C@H]2OC(C)=O)C2CC(=O)O[C@@H](c3ccoc3)[C@]2(C)CCC6(O5)[C@]14C (stereo partly specified),1.62%
11,CCCOc1ccc(C(=O)NNC(=O)c2ccc[nH]c2=O)cc1,2.97%
12,O=C(CC1CSc2nccc(=O)n21)Nc1ccc(Oc2ccccc2)cc1 (stereo unspecified),-4.45%
13,CN(Cc1cn[nH]c1-c1ccc(F)cc1)C(=O)Cc1c[nH]c2ccccc12,-11.3%
14,Cn1ccnc1CN(C(=O)c1scc2c1CCCC2)C1CC1,-27.6%
15,Cc1ccc(C)c(CNc2cccc(C(=O)N3CCC(O)CC3)c2)c1,-8.84%
16,O=C(C=Cc1ccsc1)N1CCN(S(=O)(=O)c2cc(F)ccc2F)CC1,-8.87%
17,N#CC(Cc1ccccc1)NC(=O)/C=C/c1ccccc1Br (stereo unspecified),8.15%
18,O=C(NC[C@H]1C[C@H]2C=C[C@H]1C21CC1)C1CCN(Cc2ccco2)CC1,-6.29%
19,O=C(NCCc1ccccc1)C1=COC2=NC(=O)N(Cc3ccccc3C(F)(F)F)CCN12,-9.37%
20,CN(C)c1ccc(N2CC(=O)C(c3nc(-c4cccc(Cl)c4)cs3)C2=N)cc1 (stereo unspecified),-4.69%
21,O=[N+]([O-])c1cc(S(=O)(=O)C(F)(F)F)ccc1N1CCCC1,-9.38%
22,CC(C)C1CN(C(=O)CCn2cncn2)CCCN1Cc1ccc(F)cc1 (stereo unspecified),-18%
23,CC(C)C(NC(=O)c1ccco1)C(=O)N1CC(C)(C)C1(C)C (stereo unspecified),-1.92%

row,SMILES,inhibition
1,CC(Cn1ccnc1)NS(=O)(=O)c1ccccc1 (stereo unspecified),-2.43%
2,O=C(CCSCc1ccccn1)NCc1ccc(Br)s1,7.74%
3,CC(C)CCN(CCC#N)Cc1ncc(Cl)n1C,-8.32%
4,COc1ccc(-c2csc(=Nc3cc(OC)cc(OC)c3)n2NC(=O)C(C)Oc2ccc(Cl)cc2C)cc1 (stereo unspecified),1.02%
5,CCOc1cn2c(cc1=O)C(=O)N(CCNC(=O)c1ccc(C)cc1)CC2,-4.57%
6,Cc1nn(C)c(C)c1C(=O)N(C)Cc1ccc(Cl)cc1,-0.861%
7,CCN(Cc1ccccc1)C(=O)COC(=O)c1cccc(O)c1,5.18%
8,Cc1cccc(Nc2ncccc2C(=O)NCc2ccccn2)c1C,1.13%
9,C=CCSc1nc2ccccc2n1CCO,-7.69%
10,CCOc1ccc(Cl)cc1S(=O)(=O)N1CCN(CCO)CC1,-1.81%
11,CC(=O)Nc1ccc(Cl)c(C(=O)NC(CCn2ccnc2)c2ccccc2)c1 (stereo unspecified),-10.1%
12,CC(=O)NN=C1CCCc2c(C)cc(C)cc21,23.5%
13,Cc1cc2nc(N(CCN3CCOCC3)C(=O)C3COc4ccccc4O3)sc2cc1C (stereo unspecified),-7.12%
14,Cc1cc(-n2cnnc2)ncc1-c1ccc(O)cc1,-7.05%
15,CCCn1c(=O)n(C)c(=O)c2c(SCC(=O)C(C#N)=C(C)N)nc(CC(C)C)nc21,-1.38%
16,O=C(CCn1cnc2ccccc2c1=O)Nc1cc2c(cc1Br)OCCO2,-1.61%
17,CC(CC(=O)Nc1ccc(F)cc1)n1cncn1 (stereo unspecified),-11%
18,CN(C)/C=C(\C(=O)c1ccc(Cl)c(Cl)c1)c1nnnn1-c1ccccc1,-2.94%
19,O=C(O)CCCc1ccc(Br)s1,92.3% (active)
20,COc1ccccc1-c1n[nH]c(=S)n1-c1ccc(C)cc1,-2.19%
21,CCOCC(O)CN1CCN(C(=O)Cn2ccccc2=O)CC1 (stereo unspecified),-5.1%
22,CCCN(C(=O)c1ccc(-n2ccnc2)cc1)C1CCCC1,-16.4%
23,O=C(NCC1(c2ccc(F)cc2)CCCC1)C1CCN(C(=O)C2CC2)CC1,0.199%
